# Assay results from the supplement of paper PMC10811239.
# Tested on: LEGO organoid PT (PTEN-/-; TP53-/-)
# Assay: bioluminescence (viable cell) signal fold change after vs before treatment, normalised to DMSO (ratio); higher = more tumour cell growth / less inhibition
# Settings: 10 µM; treatment time 6 days
# Description: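 Luc2-labelled iPSC-derived glioblastoma-like organoids (LEGOs, genotypes PT = PTEN-/-;TP53-/-, PTCC = plus CDKN2A/B-/-, PTN = plus NF1-/-) were treated with 10 uM drug for 6 days (applied every other day) at 37 C. Bioluminescence imaging was done before treatment and 2 days after the last dose. BLI signals were normalised to the DMSO control on the same day and then to the pre-treatment signal (N=3).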
row,Structure (SMILES),bioluminescence
1,C#CCN[C@@H]1CCc2ccccc21 [Rasagiline],2.76
2,CS(=O)(=O)c1ccc(C(=O)Nc2ccc(Cl)c(-c3ccccn3)c2)c(Cl)c1 [Vismodegib],0.63
3,CCC(CC)O[C@@H]1C=C(C(=O)O)C[C@H](N)[C@H]1NC(C)=O [Oseltamivir acid],0.803
4,CC[C@@]1(O)C(=O)OCc2c1cc1n(c2=O)Cc2cc3c(CN(C)C)c(O)ccc3nc2-1.Cl [Topotecan hydrochloride],1.39
5,CS(=O)(=O)CCNCc1ccc(-c2ccc3ncnc(Nc4ccc(OCc5cccc(F)c5)c(Cl)c4)c3c2)o1 [Lapatinib],1.62
6,Cl.N=C(N)NC(=O)Cc1c(Cl)cccc1Cl [Guanfacine hydrochloride],1.1
7,CC1=C(/C=C/C(C)=C/C=C/C(C)=C/C(=O)O)C(C)(C)CCC1 [Tretinoin],0.834
8,CCCCN1CCCCC1C(=O)Nc1c(C)cccc1C.Cl (stereo not given) [Bupivacaine hydrochloride],1.37
9,CO[C@H]1/C=C/O[C@@]2(C)Oc3c(C)c(O)c4c(O)c(c(/C=N/N5CCN(C)CC5)c(O)c4c3C2=O)NC(=O)/C(C)=C\C=C\[C@H](C)[C@H](O)[C@@H](C)[C@@H](O)[C@@H](C)[C@H](OC(C)=O)[C@@H]1C [Rifampicin],3.6
10,Cc1cn([C@H]2C[C@H](N=[N+]=[N-])[C@@H](CO)O2)c(=O)[nH]c1=O [Zidovudine],5.37
11,CCCN(CCC)S(=O)(=O)c1ccc(C(=O)O)cc1 [Probenecid],3.62
12,Nc1nc2ccc(OC(F)(F)F)cc2s1 [Riluzole],0.939
13,NC(=O)N1c2ccccc2CC(=O)c2ccccc21 [Oxcarbazepine],0.572
14,FC(F)(F)C(Cl)Br (stereo not given) [Anestan],1.01
15,CC(C)Nc1cccnc1N1CCN(C(=O)c2cc3cc(NS(C)(=O)=O)ccc3[nH]2)CC1.CS(=O)(=O)O [Delavirdine mesylate],0.826
16,CC(=O)O.Cc1c(-c2ccc(O)cc2)n(Cc2ccc(OCCN3CCCCCC3)cc2)c2ccc(O)cc12 [Bazedoxifene acetate],0.897
17,CN(C)CCc1c[nH]c2ccc(C[C@H]3COC(=O)N3)cc12 [Zolmitriptan],0.724
18,OC(Cn1cncn1)(Cn1cncn1)c1ccc(F)cc1F [Fluconazole],1.04
19,COc1cccc2c1C(=O)c1c(O)c3c(c(O)c1C2=O)C[C@@](O)(C(=O)CO)C[C@@H]3O[C@H]1C[C@H](N)[C@@H](O)[C@H](C)O1.Cl [Epirubicin hydrochloride],0
20,COc1cc(C(=O)NCc2ccc(OCCN(C)C)cc2)cc(OC)c1OC.Cl [Trimethobenzamide hydrochloride],1.11

row,Structure (SMILES),bioluminescence
1,C[C@H]1C[C@@H]2[C@H]([C@@H](O)C[C@@]3(C)[C@H]2CC[C@]3(O)C(=O)CO)[C@@]2(C)C=CC(=O)C=C12 [Methylprednisolone],1.3
2,OCCN1CCN(CCCN2c3ccccc3Sc3ccc(Cl)cc32)CC1 [Perphenazine],0.743
3,CCOC(=O)OC(C)OC(=O)[C@@H]1N2C(=O)[C@@H](NC(=O)[C@H](N)c3ccccc3)[C@H]2SC1(C)C.Cl (stereo not given in full) [Bacampicillin hydrochloride],0.788
4,CN(C)C(=N)NC(=N)N [Metformin],0.733
5,N[C@H](C(=O)O)[C@H](O)c1ccc(O)c(O)c1 [Droxidopa],1.08
6,CCN(CC)CC(=O)Nc1c(C)cccc1C.Cl [Lidocaine hydrochloride],1.49
7,CCCCCOC(=O)Nc1nc(=O)n([C@@H]2O[C@H](C)[C@@H](O)[C@H]2O)cc1F [Capecitabine],2.21
8,Cc1cc2c(s1)Nc1ccccc1N=C2N1CCN(C)CC1 [Olanzapine],1.17
9,CN1[C@@H]2CCC[C@H]1C[C@@H](NC(=O)c1nn(C)c3ccccc13)C2.Cl [Granisetron hydrochloride],0.715
10,CC(=O)c1c(C)c2cnc(Nc3ccc(N4CCNCC4)cn3)nc2n(C2CCCC2)c1=O.O=S(=O)(O)CCO [Palbociclib Isethionate],3.4
11,NCC[C@H](O)C(=O)N[C@@H]1C[C@H](N)[C@@H](O[C@H]2O[C@H](CN)[C@@H](O)[C@H](O)[C@H]2O)[C@H](O)[C@H]1O[C@H]1O[C@H](CO)[C@@H](O)[C@H](N)[C@H]1O.O=S(=O)(O)O.O=S(=O)(O)O [Amikacin disulfate],1.24
12,CCCCOc1ccc(C(=O)CCN2CCCCC2)cc1.Cl [Dyclonine hydrochloride],0.967
13,CC/C(=C(\c1ccccc1)c1ccc(OCCN(C)C)cc1)c1ccccc1 [Tamoxifen],0.646
14,CO/N=C(\C(=O)N[C@@H]1C(=O)N2C(C(=O)[O-])=C(CSc3nc(=O)c([O-])nn3C)CS[C@H]12)c1csc(N)n1.CO/N=C(\C(=O)N[C@@H]1C(=O)N2C(C(=O)[O-])=C(CSc3nc(=O)c([O-])nn3C)CS[C@H]12)c1csc(N)n1.O.O.O.O.O.O.O.[Na+].[Na+].[Na+].[Na+] [Ceftriaxone sodium],0.964
15,CN(C)CCOC(C)(c1ccccc1)c1ccccn1.O=C(O)CCC(=O)O (stereo not given) [Doxylamine succinate],0.83
16,CCC1(c2ccccc2)C(=O)NCNC1=O [Primidone],0.985
17,C=CC(=O)N1CCC[C@@H](n2nc(-c3ccc(Oc4ccccc4)cc3)c3c(N)ncnc32)C1 [Ibrutinib],0.73
18,CN1CCN(C2=Nc3cc(Cl)ccc3Nc3ccccc32)CC1 [Clozapine],1.13
19,CCOC(=O)C1=C(C)NC(C)=C(C(=O)OC)C1c1cccc(Cl)c1Cl (stereo not given) [Felodipine],1.06
20,Cl.O=C1c2cccc3c2[C@H](CCC3)CN1[C@@H]1CN2CCC1CC2 [Palonosetron hydrochloride],1.19
